The nature of test [1]: qHTS assay for small molecules that induce genotoxicity in human embryonic kidney cells expressing luciferase-tagged ATAD5 (AID 651632). Further: nearly all actives have a fitted effect of over 15% in size. Further: potency means the concentration at half of the fitted maximal effect. The gist of the method:
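Luminescent reporter readout, HEK293T ATAD5-luc line: 16 hr drug exposure (37C, 5% CO2) followed by Amplite, 30 min RT.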
Background: qHTS replaces the single test concentration by a dilution series.

Test [2] in a line: qHTS assay for small molecule agonists of the p53 signaling pathway - cell viability (AID 651633; calls by dose curve; further: nearly all actives have a fitted effect of over 30% in size; further: potency means the concentration at half of the fitted maximal effect). The gist of the method:
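p53RE-bla cells were treated with compound for 16 hours at 37 C. Cytotoxicity was then measured as CellTiter-Glo luminescence after 30 min at room temperature.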

A short description of test [3]: qHTS assay for small molecules that induce genotoxicity in human embryonic kidney cells expressing luciferase-tagged ATAD5 - cell viability (AID 651634; calls by dose curve; further: nearly all actives have a fitted effect of over 25% in size; further: potency means the concentration at half of the fitted maximal effect). The gist of the method:
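Viability read: CellTiter-Fluor fluorescence, 30 min at 37C. Cells: HEK293T, luciferase-tagged ATAD5. Exposure: 15.5 hr, 37C, 5% CO2, compound or DMSO vehicle.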

The nature of test [4]: qHTS assay to test for compound auto fluorescence at 590 nm (red) in HepG2 cells (AID 720674). The gist of the method: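 Seeding: 2,000 HepG2 cells/well, MEM/10% FBS, overnight 37 C. Dosing: compound vs DMSO. Incubation: 1 hr, 37 C, 5% CO2. Read: fluorescence 540 ex/590 em, Rose Bengal sodium as red reference.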
A short description of test [5]: qHTS assay to test for compound auto fluorescence at 535 nm (green) in HepG2 cells (AID 720675).
The nature of test [6]: qHTS assay to test for compound auto fluorescence at 460 nm (blue) in HEK293 cells (AID 720678). The gist of the method:
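Intrinsic compound fluorescence is recorded in live HEK293 cultures after overnight incubation at 37C, 5% CO2, using excitation 405 nm and emission 460 nm. Values are referenced to triamterene.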

A short description of test [7]: qHTS assay to test for compound auto fluorescence at 590 nm (red) in HEK293 cells (AID 720679). Summed up:
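Red autofluorescence, HEK293 cells: 2,000 cells/well; attach 4-5 hr 37C; add 23 nL cpd or DMSO; incubate o/n 37C 5% CO2; read Ex540/Em590; Rose Bengal sodium reference.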

A short description of test [8]: qHTS assay for small molecule disruptors of the mitochondrial membrane potential - cell viability (AID 720634; calls by dose curve; further: nearly all actives have a fitted effect of over 20% in size; further: potency means the concentration at half of the fitted maximal effect). Summed up:
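HepG2, 1 hr compound, 37 C. ATP luminescence via CellTiter-Glo, 30 min RT, same well as m-MPI.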

Test [9] in a line: qHTS assay for small molecule disruptors of the mitochondrial membrane potential (AID 720635). Further: potency means the concentration at half of the fitted maximal effect. Summed up:
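HepG2 cells exposed to compound 1 hr at 37C, then Mito-MPS dye 30 min. Ratio read of aggregate (540/590 nm) versus monomer (490/535 nm) fluorescence.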

SMILES strings stand for the structures. Several values for one entry are separate records, joined by “and”; a condition that tells them apart may be missing. Equal entries are not always repeated. Unmarked numbers belong to inactive results. Records with an inconclusive call do not appear. Activity calls are given as the source filed them. Unless noted, the call rests on the fitted dose curve; in most records, active means well fitted curve in the direction sought with a large enough effect in the repeat runs; inconclusive means weak or mixed curves; inactive means no such curve, though single readings can be large; an effect the other way counts as inactive or inconclusive.

On to `C=CC(=O)OCC(CO)(COC(=O)C=C)COC(=O)C=C`, for which the Potency in test [1] is 4.87 µM (active) and 5.45 µM (active); in [2] it was 4.34 µM (active); in test [3] it was 12.2 µM (active) and 15.4 µM (active). The Potency entry in test [4], in test [5], in test [6] and in [7] was “inactive” each time.

In the case of `O=C(NO)C1(NS(=O)(=O)c2ccc(Oc3ccc(F)cc3)cc2)CCOCC1`, the Potency entry in [1], in test [2], in [8], in test [9], in [4] and in test [5] was “inactive” in each case. In addition, the Potency entry in test [6] and in [7] was “inactive” throughout.

Take `CNCc1cc(F)ccc1Oc1ccc(Cl)c(Cl)c1`: the Potency result in test [1], in test [2], in test [3], in test [8], in test [4] and in test [5] was “inactive” throughout. For the same compound, the Potency entry in [6] and in [7] was “inactive” throughout.

On to `N#CSc1ccc(N)c([N+](=O)[O-])c1`, for which the Potency entry in [1], in [2], in test [8], in test [4], in test [5] and in test [6] was “inactive” throughout. Besides, in test [7], the Potency entry is “inactive”. Moreover, the Potency in test [3] was 61.5 µM (active).

Regarding `COc1ccc(CN2CCN(C(c3ccc(F)cc3)c3ccc(F)cc3)CC2)c(OC)c1OC`, the Potency result in test [1], in test [8], in test [4], in test [5], in test [6] and in [7] was “inactive” throughout. For the same compound, the Potency in test [2] was 26.6 µM (active); in test [3], 21.1 µM (active).

As for `OC1(c2ccc(Cl)c(C(F)(F)F)c2)CCN(CCCC(c2ccc(F)cc2)c2ccc(F)cc2)CC1`, the Potency result in test [1], in test [8], in test [4], in test [5], in test [6] and in test [7] was “inactive” throughout. For the same compound, the Potency is 9.44 µM (active) in test [2] and 23.7 µM (active) in test [3].

Turning to `Cc1ccc(O)c2ncccc12`, the Potency entry in test [1], in test [2], in test [3], in test [8], in [4] and in test [5] was “inactive” throughout. Further, the Potency entry in test [6] and in test [7] was “inactive” each time.

As for `CCc1oc2ccccc2c1C(=O)c1cc(Br)c(O)c(Br)c1`, the Potency result in test [1], in test [3], in [4], in test [5], in [6] and in test [7] was “inactive” each time. Besides, the figures for the Potency in test [2] and in test [9] were 26.6 µM (active) and 5.96 µM (active), respectively.

Regarding `CC(C)OC(=O)c1cc2c(OCC(O)CNC(C)(C)C)cccc2[nH]1` (configuration not stated), the Potency result in test [1], in test [2], in [3], in test [8], in [4] and in test [5] was “inactive” each time. The Potency result in [6] and in test [7] was “inactive” each time.

For `C=CC(=O)OCCn1c(=O)n(CCOC(=O)C=C)c(=O)n(CCOC(=O)C=C)c1=O`, the figures for the Potency in test [1], in test [2] and in test [3] were 5.45 µM (active), 27.3 µM (active) and 27.3 µM (active), respectively. The Potency entry in test [8], in test [4], in test [5], in [6] and in test [7] was “inactive” throughout.

`CCCC(C)c1ccccc1O` (configuration not stated): the Potency result in [1], in test [2], in test [3], in [8], in test [4] and in test [5] was “inactive” each time. The Potency result in test [6] and in [7] was “inactive” in each case.

On to `CCCCC(CC)COC(=O)c1ccccc1C(=O)O` (configuration not stated), for which the Potency result in test [1], in [2], in [3], in [8], in test [4] and in test [5] was “inactive” throughout. For the same compound, the Potency result in test [6] and in test [7] was “inactive” throughout.

For the compound `CC(C)(C)C(=O)OCOC(=O)C1N2C(=O)CC2S(=O)(=O)C1(C)C` (configuration not stated), the Potency result in test [1], in test [2], in test [3], in test [4], in test [5] and in test [6] was “inactive” throughout. Further, the Potency entry in [7] is “inactive”.

Turning to `C[C@]12CCC(=O)C=C1CC[C@@H]1[C@@H]2[C@@H](O)C[C@@]2(C)[C@H]1CC[C@]2(O)C(=O)COC(=O)CCC(=O)O`, the Potency result in [1], in [2], in [3], in test [8], in [4] and in test [5] was “inactive” throughout. Moreover, the Potency result in [6] and in test [7] was “inactive” throughout.

Take `CC(C)(C)CC(C)(C)c1ccc(O)c(Cc2ccc(Cl)cc2Cl)c1`: the Potency result in [1], in test [4], in [5], in test [6] and in [7] was “inactive” throughout. Besides, the Potency is 13.3 µM (active) in test [2], 23.7 µM (active) in test [3] and 1.68 µM (active) in test [9].

In the case of `O=S1(=O)CC(Cl)(Cl)C(Cl)(Cl)C1`, the Potency in [1] was 4.86 µM (active); in test [2] it was 3.06 µM (active); in [3], 24.3 µM (active); in [8], 15.4 µM (active). For the same compound, the Potency entry in test [4], in test [5], in [6] and in test [7] was “inactive” in each case.

For `COc1cc(-c2nc(NC(=O)c3cc4cc(C)cc(C)c4n3CC(=O)O)sc2CCC2CCCCC2)c(OC)cc1Cl`, the Potency entry in [1], in test [8], in test [4], in [5], in [6] and in [7] was “inactive” throughout. For the same compound, the Potency in test [2] is 3.97 µM (active); in test [3], 39.7 µM (active).

Regarding `Oc1ccc2c(c1)-c1ccccc1C2`, the Potency entry in test [1], in [2], in test [3], in test [4], in test [5] and in [6] was “inactive” in each case. Also, the Potency entry in [7] is “inactive”. Further, the Potency in [9] was 9.69 µM (active).

The values are drawn from PubChem BioAssay (Tox21).
